The list is not random: actives were taken first. Their share in the collection is about 6.5%.
HCMV inh – blocks human cytomegalovirus replication | hit rate 4.5% among 410,000 | HFF cells, HCMV-luciferase reporter, 72 h; stronger effect = lower value | activity change, negative = inhibition, % at 57.5 µM; in the data active = activity change below about -60%; inconclusive = no clear call, values can overlap the other calls; inactive = above about -39%
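Steps: HFFs plated, 16 h 37C; compounds added; HCMV-luciferase added to MOI 1 PFU/cell; 72 h 37C; OneGlo reagent, 5 min room temperature; luminescence read, normalized to controls.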
Lassa entry inh – Lassa virus entry inhibition. AID 540256. Lassa virus pseudotype entry inhibition, cell reporter. hit rate 1.2% among 300,000. Potency, µM (titrated, usually from 37.9 µM), usual class: inhibitors; calls by dose curve; tested in HEK293 cells; also: nearly all actives have a fitted effect of over 50% in size
FMDV inh – blocks foot and mouth disease virus; Potency, µM (doses to about 57.9 µM), most hits filed as inhibitors; hit rate 1.2% among 410,000; FMDV antiviral cell-based qHTS; AID 1159524; calls by dose curve; tested in HEK293T cells; also: read-out not given here; nearly all actives have a fitted effect of over 45% in size
Vaccinia mCherry – vaccinia inhibition (mCherry reporter). Vaccinia virus mCherry reporter infection, fluorescence. Potency, µM (series often up to 36.5 µM), actives largely listed as inhibitors. hit rate 0.63% among 310,000. AID 720579; calls by dose curve; tested in A549 cells; also: nearly all actives have a fitted effect of over 35% in size
Marburg entry inh – blocks Marburg virus binding to or entry into cells | Marburg virus pseudotyped entry inhibition, cell reporter | Potency, µM (top dose mostly 37.8 µM), usual class: inhibitors | hit rate 1.8% among 300,000 | AID 540276; calls by dose curve; tested in HEK293 cells
Vaccinia Venus – inhibitors of vaccinia virus (Venus reporter). Vaccinia virus Venus reporter expression, fluorescence. Potency, µM (top dose mostly 36.5 µM), usual class: inhibitors. hit rate 0.46% among 330,000. AID 720580; calls by dose curve; tested in A549 cells; also: nearly all actives have a fitted effect of over 30% in size
Large screens that a line does not name were inactive; ! = not active in a repeat.

Cc1ccoc1C(=O)Nc1ccc2ccccc2c1	Lassa entry inh 10µM, FMDV inh inconclusive, Marburg entry inh inconclusive
O=[N+]([O-])c1ccc(CN2CCN(c3ncccn3)CC2)cc1	HCMV inh inconclusive (no result: Lassa entry inh, Vaccinia mCherry, Marburg entry inh, Vaccinia Venus)
CCCOCc1cc(CN2CCN(c3ccccc3OC)CC2)c(O)c2ncccc12	HCMV inh -100, Lassa entry inh inconclusive, Vaccinia mCherry inconclusive, Marburg entry inh inconclusive, Vaccinia Venus inconclusive
CCOc1ccc(Oc2ccccc2NC(=O)CSCC(=O)Nc2cc(C)on2)cc1	HCMV inh inconclusive, Lassa entry inh inconclusive, FMDV inh inconclusive, Marburg entry inh inconclusive
CCn1c(-c2ccccc2F)nc2cc(NC(C)=O)cc(C(=O)NCc3ncc(C)[nH]3)c21	none (no result: HCMV inh, Lassa entry inh, Marburg entry inh)
C[C@@H]1C=CCCO[C@]12C(=O)N(Cc1ccc(F)cc1)c1cccc(Br)c12	none (no result: HCMV inh, Lassa entry inh, FMDV inh, Vaccinia mCherry, Vaccinia Venus)
Nc1nc(C(=O)N2CCOCC2)nn1S(=O)(=O)c1ccc(Cl)cc1	none (no result: Vaccinia mCherry, Vaccinia Venus)
Cc1cc(N/N=C/c2ccccc2)nc(N2CCOCC2)n1	Marburg entry inh 1.6µM
Cc1cc(C)cc(NC(=S)N(Cc2ccc(Cl)cc2)Cc2ccc(C(=O)O)cc2)c1	none
CCc1ccc(/C=C/C(=O)C2C(=O)c3ccccc3C2=O)cc1	Lassa entry inh 2.3µM, Marburg entry inh inconclusive (no result: FMDV inh)
O=c1[nH]c2ccc(NCc3ccccc3OCc3ccc(Cl)cc3)cc2[nH]1	HCMV inh -73, FMDV inh inconclusive (no result: Lassa entry inh, Vaccinia mCherry, Marburg entry inh, Vaccinia Venus)
CC1Oc2ccccc2N(Cc2cccc(F)c2)C1=O (stereo not given)	none (no result: Lassa entry inh, Vaccinia mCherry, Marburg entry inh, Vaccinia Venus)
CN(C(=O)CSc1nc(-c2ccccc2)c(-c2ccccc2)o1)C1CCS(=O)(=O)C1 (stereo not given)	HCMV inh -64 (no result: Vaccinia mCherry, Vaccinia Venus)
CN(C)CC(C)(O)c1ccc2c(c1)CN(Cc1cnn(-c3ccccc3)c1)CCO2 (stereo not given)	none (no result: HCMV inh, Lassa entry inh, Marburg entry inh)
C=CCNc1ccc2c(c1)OC[C@@H](CC(C)C)NS2(=O)=O	none (no result: FMDV inh, Vaccinia mCherry, Marburg entry inh, Vaccinia Venus)
CN(CC(=O)Nc1cccc(F)c1)C(=O)C1CC(=O)N(Cc2ccco2)C1 (stereo not given)	none
O=C(Nc1cccnc1)c1ccc([N+](=O)[O-])s1	HCMV inh -84 (no result: Lassa entry inh, Vaccinia mCherry, Marburg entry inh, Vaccinia Venus)
COC(=O)C(c1ccc(Br)cc1)(c1cn(C)c2ccccc12)C(Nc1ccccc1)c1ccccc1 (stereo not given)	HCMV inh -79 (no result: Lassa entry inh, FMDV inh, Vaccinia mCherry, Marburg entry inh, Vaccinia Venus)
Cc1ccc(OCC(=O)Nc2ccccc2N2CCCC2)c(C)c1	HCMV inh -63, Lassa entry inh inconclusive, Marburg entry inh inconclusive
COc1cccc(CNC(=O)[C@H]2CCCN2C(=O)[C@H]2CCCN2C(=O)c2ccc(C)cc2)c1	none (no result: Lassa entry inh, FMDV inh, Vaccinia mCherry, Marburg entry inh, Vaccinia Venus)
OC(CN1CCC(Cc2ccc(F)cc2)CC1)c1ccc(Cl)cc1 (stereo not given)	Lassa entry inh inconclusive, Marburg entry inh 7.08µM (no result: HCMV inh, Vaccinia mCherry, Vaccinia Venus)
Cc1ccc(C2c3[nH]c4ccccc4c3CCN2C(=O)CSc2ccccc2)cc1 (stereo not given)	Lassa entry inh 10µM (no result: Marburg entry inh)
C#CCN(Cc1ccccc1)S(=O)(=O)C=C	FMDV inh inconclusive, Vaccinia mCherry inconclusive, Vaccinia Venus 1.58µM! (no result: Lassa entry inh, Marburg entry inh)
CCC1CN(C(=O)N2CCC(C(=O)NCCc3ccccc3OC)CC2)c2ccccc2O1 (stereo not given)	HCMV inh active
CCOCCCn1c(SCC(=O)NC(C)C)nc2ccccc2c1=O	HCMV inh -107 (no result: Vaccinia mCherry, Vaccinia Venus)
Cc1ccc(C(=O)C2=C(O)C(=O)N(Cc3cccnc3)C2c2ccc(Cl)cc2)o1 (stereo not given)	FMDV inh 15.8µM
CC(C)(C)NC[C@H](O)COc1cccc2c1CCCC2=O	none (no result: Lassa entry inh, Marburg entry inh)
O=C(Nc1ccc(N2CCN(Cc3ccccc3)CC2)cc1)c1ccco1	HCMV inh -82.5
Cc1cc(Nc2cccc(C)c2C)n2cnnc2n1	FMDV inh inconclusive
CCC1CN(CCNC(=O)C2CCCCN2C)Cc2cc(OC)ccc2O1 (stereo not given)	none (no result: HCMV inh, Lassa entry inh, Marburg entry inh)
CCOc1cc(CNCCSc2nnnn2C)ccc1OCc1ccc(Cl)cc1Cl	HCMV inh -98.9, FMDV inh inconclusive, Vaccinia mCherry inconclusive, Marburg entry inh inconclusive
Cc1ccccc1-c1nnc(SCC(=O)Nc2cccnc2Cl)o1	Lassa entry inh 2µM, Marburg entry inh inconclusive

Compound activity (PubChem BioAssay)
